eIF4E 4G PPI: inhibitors of eIF4E and eIF4G interaction in translation initiation; 0.37% of 220,000 active; TR-FRET eIF4E-eIF4GI(517-606) binding, 2 h; AID 782; inhibition, % at 21.7 µM
NCF1 inh: blocks human p47phox regulatory protein of NADPH oxidases. P14598. p47phox/p22phox peptide binding, fluorescence polarization, 2 h. inhibition, % at 24.7 µM. 0.53% of 220,000 active
SUMO HTRF inh: inhibitors of human SUMOylation (UBC9); 0.36% of 290,000 active; inhibition, % at 35 µM; P63279; HTRF SUMOylation assay, SAE1/SAE2 + UBC9, in vitro; AID 2006; in the data active = inhibition above about 50%, passing the limit was not always enough; inconclusive = no clear call, values can overlap the other calls
Target sequence (P63279 whole entry, looked up): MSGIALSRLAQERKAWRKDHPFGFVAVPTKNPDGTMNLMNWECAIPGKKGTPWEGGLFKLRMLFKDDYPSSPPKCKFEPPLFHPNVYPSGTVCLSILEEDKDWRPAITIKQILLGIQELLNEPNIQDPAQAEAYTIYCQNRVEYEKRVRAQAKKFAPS
14-3-3 Bad inh: disrupts binding of bovine 14-3-3 zeta to phospho-Bad peptide | TR-FRET 14-3-3zeta/Dy647-pBad peptide displacement, 1 h | inhibition, % at 21.7 µM | 0.71% of 220,000 active;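 active = inhibition above about 70%, limit read from the data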
Target sequence (P63103 whole entry, looked up): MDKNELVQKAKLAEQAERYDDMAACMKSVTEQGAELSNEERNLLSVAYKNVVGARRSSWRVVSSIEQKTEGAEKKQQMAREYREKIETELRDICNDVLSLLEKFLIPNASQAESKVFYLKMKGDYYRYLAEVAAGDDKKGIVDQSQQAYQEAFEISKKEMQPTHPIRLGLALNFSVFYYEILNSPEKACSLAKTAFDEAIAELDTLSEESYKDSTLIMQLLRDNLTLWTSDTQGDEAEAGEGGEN
A number is an active result; - = inactive; ? = inconclusive; . = not tested or not shown; [ ] = dose if it differs, or a comment. Rows were chosen to be rich in hits. Some 1.3% of all compounds tested hit in one or more screens of this group.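 The calls were made as follows, unless noted: active = inhibition above about 30% (limit read from the data); inactive = the rest.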

SMILES	eIF4E 4G PPI	NCF1 inh	SUMO HTRF inh	14-3-3 Bad inh
CCOc1ccc(-c2nnn(CC(=O)Nc3ccccc3OC)n2)cc1OCC	-	31	-	-
CN(C)CC(C)(C)CNC(=O)C1CCN(CCCc2ccccc2)CC1	.	.	-	.
CN1CCN(c2ccc(C(=O)c3cn(-c4ccc(F)c(Cl)c4)nn3)cc2)CC1	-	-	-	76.3
CSc1cccc(NC(=O)CSc2nc3ccccc3o2)c1	-	-	-	-
Cc1ccc(C(=O)C(C)OC(=O)CCN2C(=O)C3C4C=CC(C5CC45)C3C2=O)cc1 (configuration not stated)	.	.	-	.
CC(=O)Oc1cc2cccc(OC(C)=O)c(=O)c2c(OC(C)=O)c1OC(C)=O	-	-	-	75
CC1=C(C#N)S(=O)(=O)C(C#N)C(c2ccccc2)C1 (configuration not stated)	95.5	-	-	-
Brc1cccc(C2CC(c3ccccc3)n3nnnc3N2)c1 (configuration not stated)	33.8	-	-	-
CCCCOc1ccc(/C=C/C(=O)Nc2ccc(C(N)=O)cc2)cc1	-	-	50.9	-
Cc1c(O)ccc2c(CC(=O)N[C@@H](Cc3ccc(O)cc3)C(=O)O)cc(=O)oc12	.	.	53	.
CCN(CCNC(=O)c1cccc(N2CCCC2=O)c1)c1ccccc1	-	-	-	-
Cc1ccc(CCN2CC(C(=O)NCCCN(C)Cc3ccccc3)CC2=O)cc1 (configuration not stated)	-	-	-	-
COc1ccc2oc(C(=O)OCC(=O)N(Cc3ccccc3)C(C)(C)C)c(C)c2c1	.	.	-	.
CC(NC(=O)c1ccccc1NC(=O)CSc1nnnn1C)c1ccccc1 (configuration not stated)	-	-	-	-
Cc1ccc(NC(=O)CN2C(=O)N/C(=C/c3cc(C)n(-c4ccc(C(=O)O)cc4)c3C)C2=O)cc1	-	-	-	-
c1ccc2c(c1)oc1c(Nc3ccc4c(c3)OCCO4)ncnc12	-	-	-	76.3[fluorescence artefact?]
C/C=C/c1ccc(OCCn2cncn2)c(OC)c1	-	-	-	84
CCOc1ccc(N2C(=O)CC(N(CCc3ccc(S(N)(=O)=O)cc3)C(C)=O)C2=O)cc1 (configuration not stated)	-	-	-	-
CCN(CCCNC(=O)c1ccc(N2CCCC2=O)cc1)c1cccc(C)c1	-	-	-	80
CCN(CC(=O)Nc1cc(Cl)ccc1OC)CC(=O)NC1CCS(=O)(=O)C1 (configuration not stated)	-	-	-	73.9
CCNc1cc(N2CCCC2)ccc1[N+](=O)[O-]	-	-	-	-
COc1ccccc1NC(=O)c1cc2c(CO)cnc(C)c2oc1=Nc1ccccc1	.	.	-	.
Nc1c(C(=O)Nc2ccc(F)cc2)sc2nc(-c3ccco3)ccc12	-	-	74.5	-
Cc1cc2oc(=O)cc(CN3CCOCC3)c2cc1Cl	.	.	-	.
CC(=O)Nc1ccc(NC(=O)CCNS(=O)(=O)c2cccc3nsnc23)cc1	-	-	-	-
SMILES	eIF4E 4G PPI	NCF1 inh	SUMO HTRF inh	14-3-3 Bad inh
CCOC(=O)c1sc2nc3c(SCC(=O)O)cc(C(=O)c4cc(F)ccc4O)cn3c(=O)c2c1C	-	-	-	-
CC(Oc1ccc(Cl)cc1)C(=O)NNC(=S)NC(=O)c1ccco1 (configuration not stated)	-	-	-	-
COc1ccccc1C1c2[nH]c3ccccc3c2CCN1Cc1ccc(NC(C)=O)s1 (configuration not stated)	88.8	-	-	-
COc1cc(N=c2ssnc2Cl)c(OC)cc1Cl	72.8[fluorescence artefact?]	-	-	-
Cc1ccccc1N1CC(C(=O)N2CC(C)OC(C)C2)CC1=O (configuration not stated)	.	.	-	.
COc1ccc(-c2nnn(CC(=O)NCc3ccccc3)n2)cc1OC	-	-	-	-
Fc1ccc(Cn2nnnc2CN2CCN(C3CCCC3)CC2)cc1	-	-	-	78.0
CCOc1ccc(CCNC(=O)CN2C(=O)COc3ccc(S(=O)(=O)N4CCOCC4)cc32)cc1	.	.	-	.
CCCC(c1nnnn1C1CCCC1)N1CCN(c2ccccc2F)CC1 (configuration not stated)	-	-	-	81
CC1CCCCC1NC(=O)CCCn1c(=S)[nH]c2ccccc2c1=O (configuration not stated)	-	-	-	-
CC(=O)N1C(C)(C)CC(=NOC(=O)c2ccccc2)CC1(C)C	-	-	-	92
O=C1C=C(c2ccc(Cl)cc2)OC2(CCCC2)O1	-	-	-	72
CCOc1ccc(N2CC(C(=O)Nc3cccc(S(=O)(=O)NC4=NCCC4)c3)CC2=O)cc1 (configuration not stated)	97	-	-	-
CC(C)(C)NC(=O)c1sccc1C(=O)O	-	-	.	77
CCOCCCNC(=O)C1CCCN1C(=O)Nc1ccccc1[N+](=O)[O-] (configuration not stated)	-	-	-	-
O=C(CCc1ccccc1)NNC(=O)COc1ccccc1	-	-	-	-
O=C(N/N=C/c1cccc(F)c1)c1cc(-c2ccco2)nc2ccccc12	-	-	79	-
CN1C2=CC=CC=CC2=[N+](C)C12C=CC(=[N+]([O-])[O-])C=C2[N+](=O)[O-] (configuration not stated)	-	-	-	-
O=[N+]([O-])c1ccc(S(=O)(=O)N2CCN(Cc3c[nH]c4ccccc34)CC2)cc1	-	-	-	78.7
CCN1/C(=C/c2ccc3ccccc3[n+]2CC)C=Cc2ccccc21	46[fluorescence artefact?]	-	-	-
O=C(CSc1nnc(C2COc3ccccc3O2)o1)Nc1nccs1 (configuration not stated)	-	37	-	-
CCOC(=O)C1CCN(C(=O)C2CCC(=O)N(CC3CCCCC3)C2)CC1 (configuration not stated)	.	.	-	.
CCCCCC(=O)Nc1ccc(N2CCN(C(=O)c3ccccc3)CC2)cc1	-	-	-	81.6
CCOc1ccc(CCN2C(=O)C(=O)N([C@H](CCCN(C)Cc3ccccc3)CNCc3ccccc3)C[C@@H]2C(C)C)cc1	-	-	-	-
COc1ccc(C2=NOC(C)(c3nnc(-c4ccc(F)cc4)o3)C2)cc1 (configuration not stated)	-	-	-	-
SMILES	eIF4E 4G PPI	NCF1 inh	SUMO HTRF inh	14-3-3 Bad inh
Cc1noc(C)c1COc1ccc(C(=O)Nc2cccnc2)cc1	-	-	-	78.7
Cc1ccc(NC(=O)CCC(=O)N/N=C/c2cccs2)cc1C	-	-	-	-
CC(C)(C)c1ccc(OCC(=O)NNC(=O)CCc2ccccc2)cc1	-	60.6	-	-
COc1ccc(C(=O)ON=C2C=C(C)C(=O)C(C)=C2)cc1	-	-	-	-
O=[N+]([O-])c1cc(Cl)c(O)c2ncccc12	-	-	59	-
CCc1cc(=O)oc2cc(C)cc(O)c12	-	-	-	-
O=C(OCn1nnc2ccccc2c1=O)c1cc2ccccc2o1	97.8	-	-	-
Cc1ccc(S(=O)(=O)N(C)CC(=O)N2CC(C)OC(C)C2)cc1 (configuration not stated)	.	.	-	.
COC(=O)c1sc(N2C(=O)c3oc4ccccc4c(=O)c3C2c2cccs2)nc1C (configuration not stated)	-	49	-	-
CC(C)(C)CC(=O)Nc1cc2c3c(c1)CCC(=O)N3CCC2	.	.	-	.
CCc1cc(-c2[nH]ncc2-c2ccc(OC)cc2)c(O)cc1O	.	.	-	.
